The panel holds about 79,000 compounds, 15% with a hit somewhere; the sample as a whole holds those more often. Values without a mark were called inactive. Calls of active or inactive are those of the source. Rule as the data show it: active = growth inhibition above about 70%; inactive = the rest.

The nature of experiment [1]: NCI Yeast Anticancer Drug Screen. Data for the rad50 strain (AID 155).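 Also: 0% = growth of vehicle-only cultures of the same strain.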 To be noted: S. cerevisiae rad50 strain growth inhibition, active compounds read high. The method in brief:
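Cells are treated with compound, grown, and their growth is then scored against vehicle-only cultures of the same repair-deficient yeast strain.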

A short description of experiment [2]: NCI Yeast Anticancer Drug Screen. Data for the mec2-1 strain (AID 157). To be noted: S. cerevisiae mec2-1 strain, active compounds read high. In a few lines:
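Cells of the genetically defined mec2-1 yeast strain are incubated with test compound. Inhibition of growth is calculated against vehicle-treated controls.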

Experiment [3] is described as follows: NCI Yeast Anticancer Drug Screen. Data for the sgs1 mgt1 strain (AID 161).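 Also: 0% = growth of cultures given vehicle only.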 Particulars: S. cerevisiae sgs1 mgt1 strain, active compounds read high. In a few lines:
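Test agents were incubated with a DNA-repair-mutant yeast strain. Growth was then read and compared against vehicle-treated controls.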

Experiment [4] is described as follows: NCI Yeast Anticancer Drug Screen. Data for the cln2 rad14 strain (AID 165).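 Also: 0% = growth equal to vehicle treated cultures.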 To be noted: S. cerevisiae cln2 rad14 strain, active compounds read high. The method in brief: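 The screen exposed genetically defined yeast (cln2 rad14) to test compounds and scored growth inhibition relative to vehicle-treated controls.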
The nature of experiment [5]: NCI Yeast Anticancer Drug Screen. Data for the bub3 strain (AID 167). To be noted: S. cerevisiae bub3 mutant strain, active compounds read high. In a few lines: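 Part of a panel of yeast mutants defective in DNA damage repair or cell cycle regulation. Each strain is grown with compound, and inhibition is calculated relative to solvent-treated cultures.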
A short description of experiment [6]: NCI Yeast Anticancer Drug Screen. Data for the mlh1 rad18 strain (AID 175). To be noted: S. cerevisiae mlh1 rad18 strain growth inhibition, active compounds read high. The method in brief:
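Compound-treated yeast growth, normalised to vehicle controls. Strain bears defined DNA repair mutations.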

Setting [7] is: at 5.0 µM (retest, dose inferred, filed as 0.5).
The mark [8] stands for this setting: at 50.0 µM (retest, dose inferred, filed as 5.0).

As to `O=C1OC(CC(=O)c2ccccc2Cl)C(Cl)=C1Cl` (configuration not stated), the growth inhibition was 6% in experiment [1] (setting [7]); 33% in experiment [1] (setting [8]); 38.1% in experiment [1] (at 50.0 µM); 7% in experiment [2] (setting [7]); 35% in experiment [2] (setting [8]); 12.6% in experiment [2] (at 50.0 µM). For the same compound, the growth inhibition is 39% in experiment [3] (setting [7]); 52% in experiment [3] (setting [8]); 58.9% in experiment [3] (at 50.0 µM); 16% in experiment [4] (setting [7]); 30% in experiment [4] (setting [8]); 46.6% in experiment [4] (at 50.0 µM). Moreover, the growth inhibition was 1% in experiment [5] (setting [7]); 37% in experiment [5] (setting [8]); -0.55% in experiment [5] (at 50.0 µM); 23% in experiment [6] (setting [7]); 62% in experiment [6] (setting [8]); 65.7% in experiment [6] (at 50.0 µM).

`COC(=O)CC1SC(=S)N(Cc2ccc(Cl)cc2)C1=O` (configuration not stated): the growth inhibition in experiment [1] (setting [7]) is -6%; in experiment [1] (setting [8]) it was 80% (active); in experiment [1] (at 50.0 µM) it was 98.1% (active); in experiment [2] (setting [7]), -8%; in experiment [2] (setting [8]), 61%; in experiment [2] (at 50.0 µM), 92.5% (active). The growth inhibition was 2% in experiment [3] (setting [7]); 93% (active) in experiment [3] (setting [8]); 98.5% (active) in experiment [3] (at 50.0 µM); -59% in experiment [4] (setting [7]); 28% in experiment [4] (setting [8]); 55.6% in experiment [4] (at 50.0 µM). Moreover, the growth inhibition was -15% in experiment [5] (setting [7]); 81% (active) in experiment [5] (setting [8]); 87.5% (active) in experiment [5] (at 50.0 µM); -25% in experiment [6] (setting [7]); 88% (active) in experiment [6] (setting [8]); 98% (active) in experiment [6] (at 50.0 µM).

Take `NS(=O)(=O)c1ccc(NC(=S)/N=C/c2c(O)c3ccccc3[nH]c2=O)cc1`: the growth inhibition is 20% in experiment [1] (setting [7]); 55% in experiment [1] (setting [8]); 22.4% in experiment [1] (at 50.0 µM); 17% in experiment [2] (setting [7]); 26% in experiment [2] (setting [8]); -0.65% in experiment [2] (at 50.0 µM). For the same compound, the growth inhibition in experiment [3] (setting [7]) is -29%; in experiment [3] (setting [8]), 0%; in experiment [3] (at 50.0 µM), 25.4%; in experiment [4] (setting [7]), 3%; in experiment [4] (setting [8]) it was 7%; in experiment [4] (at 50.0 µM) it was -4.25%. The growth inhibition in experiment [5] (setting [7]) was -10%; in experiment [5] (setting [8]), -8%; in experiment [5] (at 50.0 µM) it was -11.8%; in experiment [6] (setting [7]), 21%; in experiment [6] (setting [8]), 30%; in experiment [6] (at 50.0 µM) it was 27.4%.

In the case of `O=C1C=C(c2ccccc2)OC1(Nc1ccccc1)c1ccccc1` (configuration not stated), the growth inhibition in experiment [1] (setting [7]) is 4%; in experiment [1] (setting [8]), 60%; in experiment [1] (at 50.0 µM), 71.7% (active); in experiment [2] (setting [7]), 4%; in experiment [2] (setting [8]), 65%; in experiment [2] (at 50.0 µM), 56.6%. Besides, the growth inhibition was 2% in experiment [3] (setting [7]); 62% in experiment [3] (setting [8]); 76.4% (active) in experiment [3] (at 50.0 µM); 9% in experiment [4] (setting [7]); 53% in experiment [4] (setting [8]); 45.2% in experiment [4] (at 50.0 µM). Moreover, the growth inhibition in experiment [5] (setting [7]) was 11%; in experiment [5] (setting [8]), 62%; in experiment [5] (at 50.0 µM), 72.8% (active); in experiment [6] (setting [7]), 9%; in experiment [6] (setting [8]), 67%; in experiment [6] (at 50.0 µM) it was 59.9%.

As for `COc1cccc2c1C(=O)c1c(O)c(CCl)cc(O)c1C2=O`, the growth inhibition in experiment [1] (setting [7]) was 44%; in experiment [1] (setting [8]), 97% (active); in experiment [1] (at 50.0 µM), 94% (active); in experiment [2] (setting [7]), 23%; in experiment [2] (setting [8]), 91% (active); in experiment [2] (at 50.0 µM) it was 76.5% (active). Also, the growth inhibition was 47% in experiment [3] (setting [7]); 96% (active) in experiment [3] (setting [8]); 95.2% (active) in experiment [3] (at 50.0 µM); 17% in experiment [4] (setting [7]); 96% (active) in experiment [4] (setting [8]); 91.5% (active) in experiment [4] (at 50.0 µM). In addition, the growth inhibition in experiment [5] (setting [7]) is 3%; in experiment [5] (setting [8]) it was 49%; in experiment [5] (at 50.0 µM), 21.8%; in experiment [6] (setting [7]) it was 35%; in experiment [6] (setting [8]), 97% (active); in experiment [6] (at 50.0 µM) it was 94.6% (active).

For the compound `C=CCN1CCC(OC(=O)C(O)(/C=C\CC)C2CCCC2)CC1` (configuration not stated), the growth inhibition in experiment [1] (setting [7]) is 19%; in experiment [1] (setting [8]) it was 61%; in experiment [1] (at 50.0 µM), 68.8%; in experiment [2] (setting [7]), 13%; in experiment [2] (setting [8]), 40%; in experiment [2] (at 50.0 µM), 48.9%. Also, the growth inhibition in experiment [3] (setting [7]) was 37%; in experiment [3] (setting [8]), 63%; in experiment [3] (at 50.0 µM), 70.2% (active); in experiment [4] (setting [7]), 17%; in experiment [4] (setting [8]), 75% (active); in experiment [4] (at 50.0 µM), 62.8%. Also, the growth inhibition in experiment [5] (setting [7]) was 12%; in experiment [5] (setting [8]) it was 83% (active); in experiment [5] (at 50.0 µM), 61.6%; in experiment [6] (setting [7]) it was 7%; in experiment [6] (setting [8]), 67%; in experiment [6] (at 50.0 µM), 59.5%.

`CCc1cccc(C(C)C)c1N1C(=O)C(=O)C(c2nc3ccccc3s2)C(=O)C1=O`: the growth inhibition in experiment [1] (setting [7]) was 65%; in experiment [1] (setting [8]) it was 65%; in experiment [1] (at 50.0 µM), 85.2% (active); in experiment [2] (setting [7]), 23%; in experiment [2] (setting [8]), 23%; in experiment [2] (at 50.0 µM) it was 87.3% (active). Further, the growth inhibition in experiment [3] (setting [7]) was 71% (active); in experiment [3] (setting [8]), 71% (active); in experiment [3] (at 50.0 µM), 83.8% (active); in experiment [4] (setting [7]), 51%; in experiment [4] (setting [8]), 51%; in experiment [4] (at 50.0 µM) it was 85% (active). Further, the growth inhibition in experiment [5] (setting [7]) is 34%; in experiment [5] (setting [8]) it was 34%; in experiment [5] (at 50.0 µM), 86% (active); in experiment [6] (setting [7]), 36%; in experiment [6] (setting [8]) it was 36%; in experiment [6] (at 50.0 µM), 88.2% (active).

Take `Cc1cc(N=[N+]=[N-])c2cc(C3CCCCC3)ccc2n1`: the growth inhibition was 12% in experiment [1] (setting [7]); 99% (active) in experiment [1] (setting [8]); 96.5% (active) in experiment [1] (at 50.0 µM); 8% in experiment [2] (setting [7]); 98% (active) in experiment [2] (setting [8]); 78.8% (active) in experiment [2] (at 50.0 µM). Moreover, the growth inhibition in experiment [3] (setting [7]) is 7%; in experiment [3] (setting [8]), 99% (active); in experiment [3] (at 50.0 µM), 97.8% (active); in experiment [4] (setting [7]) it was 8%; in experiment [4] (setting [8]), 69%; in experiment [4] (at 50.0 µM), 90.3% (active). Moreover, the growth inhibition in experiment [5] (setting [7]) is 0%; in experiment [5] (setting [8]), 96% (active); in experiment [5] (at 50.0 µM), 90.9% (active); in experiment [6] (setting [7]), -2%; in experiment [6] (setting [8]), 99% (active); in experiment [6] (at 50.0 µM), 96.8% (active).

`CCC(=O)NC1=CCC(C(C)(C)C)CC1` (configuration not stated): the growth inhibition in experiment [1] (setting [7]) was 2%; in experiment [1] (setting [8]) it was -4%; in experiment [1] (at 50.0 µM), 10.2%; in experiment [2] (setting [7]), 1%; in experiment [2] (setting [8]), 4%; in experiment [2] (at 50.0 µM) it was -5.55%. Moreover, the growth inhibition in experiment [3] (setting [7]) is 1%; in experiment [3] (setting [8]), 4%; in experiment [3] (at 50.0 µM) it was -0.5%; in experiment [4] (setting [7]), 4%; in experiment [4] (setting [8]), -4%; in experiment [4] (at 50.0 µM) it was 7.9%. In addition, the growth inhibition in experiment [5] (setting [7]) was 9%; in experiment [5] (setting [8]), 18%; in experiment [5] (at 50.0 µM), 42.5%; in experiment [6] (setting [7]), 0%; in experiment [6] (setting [8]), -1%; in experiment [6] (at 50.0 µM) it was -5.45%.

(Values after PubChem BioAssay (NCI).)
